# Only some compounds are listed: those with a hit (about 13% of all), similar ones and a draw of the others.
# HCMV antiviral: blocks human cytomegalovirus replication; HFF cells, HCMV-luciferase reporter, 72 h; active compounds read low; activity change, negative = inhibition, % at 57.5 µM; 4.5% of 410,000 active; AID 1259415; in the data active = activity change below about -60%; inconclusive = no clear call, values can overlap the other calls; inactive = above about -39%
#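 HFF cells seeded 16 h at 37C, treated with compounds, infected with luciferase-reporter HCMV at MOI 1 PFU/cell; luciferase read at 72 h post infection, normalized to buffer-only and Salinomycin controls.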
# HCV inh: inhibitors of hepatitis C virus infection; Huh7.5.1 HCVcc-Cre infection, luciferase reporter, 44 h; Potency, µM (doses to about 41.8 µM), without a hit: at the top dose activity change, negative = inhibition, hits mostly inhibitors; 3.4% of 340,000 active; AID 651820; note: potency is the fitted concentration of half-maximal effect
#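 A cell-based infection assay in which seeded cells (1,000 per well) receive test compound after 4 h, are inoculated with HCVcc-Cre at approximately 0.5 moi, and are incubated 44 h before luminescence detection.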
# Pf growth 96h: inhibits malaria parasite growth, 96 h | Potency, µM (top dose mostly 28.7 µM), for the others: at the highest dose activity change, negative = inhibition, actives largely listed as inhibitors | P. falciparum luciferase reporter growth, 96 h | 6.9% of 320,000 active | AID 504834; note: potency is the fitted concentration of half-maximal effect
#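 Erythrocytes infected with luciferase-expressing P. falciparum were dispensed at 2% hematocrit and 0.05% parasitemia (final), then incubated with compounds 96 hours at 37 C in 5% CO2. Luminescence after detection reagent addition reported growth.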
# Pf growth 48h: inhibits P. falciparum growth in the first generation, 48 h. AID 504832. 5.9% of 310,000 active. P. falciparum luciferase growth in erythrocytes, 48 h. Potency, µM (series often up to 28.7 µM), for the others: top-dose activity change, negative = inhibition, usual class: inhibitors; note: potency is the fitted concentration of half-maximal effect
#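 Erythrocytes infected with P. falciparum carrying an integrated firefly luciferase reporter (2% hematocrit, 0.1% parasitemia final) were exposed to compounds in RPMI 1640 with 0.5% Albumax at 37 C, 5% CO2. Growth inhibition was scored as reduced luminescence.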
# Active calls of the source: *; ? = inconclusive; . = no result shown; + = active, no number; [ ] = dose if it differs, or a comment. Unless noted, calls come from the whole dose curve; as a rule, active = well fitted inhibition curve with a large enough effect; inconclusive = small, poorly fitted or top-dose-only effect, or another doubt; inactive = no such curve, though single readings can be large or run the other way. % is set by controls: 0 for no effect and ±100 for the full control effect.
SMILES,HCMV antiviral,HCV inh,Pf growth 96h,Pf growth 48h
COc1ccc(C(=O)COC(=O)CCn2nnc(-c3cccc(O)c3OC)n2)cc1,-34,3%,12µM*,-7%
CC(=O)c1cccc(NC(=O)CC(c2ccc(C)cc2)N2Cc3ccccc3C2=O)c1 (centres undefined),-2,.,.,.
Cc1ccc(NC(=O)c2c(C)oc3ccc(O)c(CN(C)Cc4ccccc4)c23)c(C)c1,-67*,.,.,.
Cc1ccc(S(=O)(=O)N2CCC(=O)N(CCOC(=O)NCc3ccccc3)CC2)cc1,14,-1%[8.37 µM],-18%,10%
N=c1ccn(Cc2cccc(F)c2)cc1,?,3.2µM*,2%,2.3µM*
N#Cc1c(NC(=O)CSc2nc(N)cc(=O)[nH]2)sc2c1CCCCCC2,?,?,26%,-1%
CNC(=O)Nc1ccccc1F,10,21%,37%,.
CCNC1=C(Cl)C(=O)c2ccccc2C1=O,-33,?,-5%,.
CCc1ccccc1NC(=O)C1CCCN(S(=O)(=O)c2c(C)noc2C)C1 (centres undefined),28,-21%,-29%,?
COCCn1nnnc1C(c1cccc(C#N)c1)N1CCCCCC1 (centres undefined),33,15%,0%,?
COc1ccc(CCN(C)C(=O)COc2ccc(C(=O)c3ccccc3)cc2)cc1OC,0,?,?,?
O=S(=O)(CCSc1ccccn1)c1nc2ccccc2s1,-39,?,1.7µM*,?
CCn1c(CNC(=O)c2ccc(OC)cc2)nnc1SCC(=O)Nc1ccc(F)cc1,11,.,.,.
Cc1ccc(-n2c(=O)c3ccc(C(=O)NCc4ccco4)cc3n(CC(=O)Nc3ccccc3C(F)(F)F)c2=O)cc1,-35,.,.,.
Cc1ccc(-n2nc(CO)c(C(=O)NCCC(C)C)n2)cc1C,-36,.,.,.
O=C(/C=C/NNC(=O)c1ccccc1)c1ccc([N+](=O)[O-])cc1,-98*,3.5µM*,?,57%
CS(=O)(=O)c1ccc(C(=O)Nc2cccc(-c3nc4ccccc4[nH]3)c2)cc1,27,?,?,?
CCOC(=O)[C@]12Cc3ccccc3[C@H]1N(C)C(=O)c1cc(OC)ccc12,-97*,.,.,.
NC1=C(Br)C(=O)c2ncccc2C1=O,-102*,?,.,.
Cc1cc(=O)oc2c3c(cc(OCC(=O)Nc4cccnc4)c12)OC(C)(C)CC3,2,?,1.3µM*,-24%
Cc1ccc(C)c(OCCn2cc(/C=C(\C#N)C(=O)NCc3cccs3)c3ccccc32)c1,-2,-9%,3.3µM*,4.7µM*
Cc1ccc(-c2nc3ccccc3n2C(C)C(=O)NC(C)(C)C)cc1 (centres undefined),46,.,.,.
COc1ccc(-c2nc(-c3ccccc3)c(-c3cc([N+](=O)[O-])ccc3C)[nH]2)cc1OC,-80*,16µM*,.,?
O=C(Cc1ccc(Cl)c(Cl)c1)Nc1ccccc1N1CCOCC1,-19,?,-29%,0%
CN1CCN(C(=O)C2=C[C@@H](c3ccccc3)C[C@@H](OCc3ccc(CO)cc3)O2)CC1,-8,1%[8.37 µM],-1%,-22%
SMILES,HCMV antiviral,HCV inh,Pf growth 96h,Pf growth 48h
CCOC(=O)N1CCC(NS(=O)(=O)c2cc3c(cc2Cl)NC(=O)CO3)CC1,17,-21%,0.21µM*,?
Cc1ccc(CNC(=O)CSc2c3c(nc4cc(Cl)ccc24)CCCC3)o1,6,4.5µM*,-4%,15µM*
CCOc1cc(-c2noc(CCC(=O)NCCc3ccccc3)n2)ccc1OC,-11,-26%,2.6µM*,0%
CCOC(=O)c1c(C)oc2nc(C)nc(Nc3cc(C)ccc3OC)c12,11,.,.,.
COc1ccc(N=Nc2ccc(O)c3ncccc23)cc1,+,?,0.52µM*,0.59µM*
O=C(Nc1ccc([N+](=O)[O-])cc1)Nc1ccc(Cl)cc1F,-99*,3%,33%,4.1µM*
COc1ccc(-n2c(=O)c3c4c(sc3n(CC(=O)N3CCCCC3C)c2=O)CCC4)c(OC)c1 (centres undefined),-18,.,.,.
COc1ccc(-c2nc3c(n2O)CCc2c-3no[n+]2[O-])cc1,-68*,11%,50%,61%
COc1cc(N(C(=O)Cc2cccs2)C(C(=O)NC2CCCCC2)c2cccc(OC)c2OC)ccc1-n1cnnn1 (centres undefined),-37,-8%,-25%,10µM*
O=[N+]([O-])c1cc([N+](=O)[O-])c(Oc2ccc(Br)cc2Br)cc1NN1CCCCC1,-9,?,12µM*,59%
Cc1cc(NC(=O)CCNS(=O)(=O)c2cccc3nsnc23)ccc1Br,7,.,.,.
COc1cc2c(C#CCCCO)c(-c3ccsc3)oc(=O)c2cc1OC,-61*,3.2µM*,.,.
CCCCN(CC)C(=O)c1cc2c(=O)n3ccccc3nc2n1C,40,.,.,.
CC(=O)C1C(c2cccc(F)c2)NC(=O)NC1(O)C(F)(F)F (centres undefined),13,15%,4.7µM*,-4%

# From PubChem
